Screening data from PubChem.
Rev-erbA mod: modulates human Rev-erb alpha binding to DNA; P20393; Rev-erbα–FITC-DNA binding, fluorescence polarization, 90 min; activity, % at 10 µM; 370,000 compounds, 0.79% hits;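 active = activity above about 14%, limit read from the data; passing the limit was not always enough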;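 also: 0% = DMSO wells with 35 nM protein and 100% = DMSO wells with 750 nM protein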
hcDAF12 agonist: activators of H. contortus DAF-12 nuclear receptor | HEK293 hcDAF-12 lit1-tk-luc reporter, luminescence; 0% DMSO, 100% Δ7-dafachronic acid | 370,000 compounds, 1.4% hits | activation, % at 6.8 µM;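 active = activation above the mean of all tested compounds plus 3 SD, cut at about 5.5% in these data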;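 also: 100% = response to 3 µM Δ7-dafachronic acid high control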
hgDAF12 agonist: hgDAF-12 agonism, primary luciferase screen. HEK293 GAL4-hgDAF12 UAS-luciferase reporter, agonist luminescence; normalized to butyrate control. activation, % at 6.8 µM. 370,000 compounds, 1.8% hits. AID 687014;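 active = activation above a cutoff set at the mean of all screened compounds plus 3 SD, cut at about 10% in these data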;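 also: 0% = DMSO wells and 100% = sodium butyrate wells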
DAX1 inh-1: inhibitors of human orphan nuclear receptor DAX1 (NR0B1). P51843. HEK293 Gal4-DAX1 luciferase reporter, luminescence. inhibition, % at 6.75 µM. 340,000 compounds, 0.99% hits. AID 504766;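 active = inhibition above the mean over all tested compounds plus 3 SD, cut at about 4.2% in these data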;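 also: 0% = DAX1-transfected cells with DMSO and 100% = empty-vector control cells with DMSO; inhibition shows as a rise in luminescence from relieved DAX1 repression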
Target sequence (P51843 207-470 limits assumed): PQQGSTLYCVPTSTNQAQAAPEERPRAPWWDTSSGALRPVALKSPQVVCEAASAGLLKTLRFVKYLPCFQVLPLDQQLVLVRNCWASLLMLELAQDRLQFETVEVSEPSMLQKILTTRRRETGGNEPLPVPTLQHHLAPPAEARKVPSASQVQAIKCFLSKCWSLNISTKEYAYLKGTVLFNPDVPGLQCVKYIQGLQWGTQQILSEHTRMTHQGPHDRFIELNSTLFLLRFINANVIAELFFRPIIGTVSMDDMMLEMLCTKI
ssDAF12 agonist: activators of S. stercoralis DAF-12 nuclear receptor | HEK293 ssDAF-12/GRIP1 lit1-tk-luc reporter, luminescence; % of 3 µM dafachronic acid response | activation, % at 6.8 µM | 370,000 compounds, 1% hits;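 active = activation above the mean over all tested compounds plus 3 SD, cut at about 0.9% in these data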;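 also: 0% = DMSO-only wells and 100% = 3 µM delta7-dafachronic acid wells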
DAX1 inh-2: inhibitors of DAX1 repression of SF-1 activated StAR promoter. HEK293T StAR-luciferase reporter, SF-1/DAX-1 repression relief. AID 652010. inhibition, % at 6.8 µM. 370,000 compounds, 1.1% hits;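 active = inhibition above the mean over all tested compounds plus 3 SD, cut at about 3.6% in these data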;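 also: 0% = DAX-1 cells with DMSO and 100% = cells lacking DAX-1 with DMSO; higher inhibition means more luminescence from relief of DAX-1 repression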
LXRb hcDAF ctr: counter-screen for hcDAF-12 agonists: agonists of human LXR-beta; shares compounds with hcDAF12 agonist; HEK293 Gal4-LXR tk-luc reporter, luminescence, 24 h; normalized: DMSO 0%, positive control 100%; activation, % at 6.8 µM; 3,400 tested, under 10 active;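 active = mean percent activation of the reporter above a cutoff set as the average over tested compounds plus their standard deviation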
Target sequence (P55055 whole entry, looked up, the tested form may be a part): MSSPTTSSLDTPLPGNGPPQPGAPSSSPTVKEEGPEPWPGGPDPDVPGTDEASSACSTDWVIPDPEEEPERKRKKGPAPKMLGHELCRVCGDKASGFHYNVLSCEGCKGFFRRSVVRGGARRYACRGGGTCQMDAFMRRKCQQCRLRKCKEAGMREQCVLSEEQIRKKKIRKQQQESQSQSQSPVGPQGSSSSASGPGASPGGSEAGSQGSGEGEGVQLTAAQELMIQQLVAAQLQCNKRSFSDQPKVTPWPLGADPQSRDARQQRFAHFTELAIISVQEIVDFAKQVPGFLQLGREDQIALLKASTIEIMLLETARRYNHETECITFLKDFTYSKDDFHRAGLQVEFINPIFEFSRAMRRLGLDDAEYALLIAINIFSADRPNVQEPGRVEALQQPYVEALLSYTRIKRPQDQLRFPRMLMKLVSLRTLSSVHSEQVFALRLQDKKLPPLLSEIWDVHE
hcDAF12 ag: confirmation of H. contortus DAF-12 agonists; shares compounds with hcDAF12 agonist; HEK293 hcDAF-12 lit1-tk-luc reporter, luminescence; % of Δ7-dafachronic acid response; activation, % at 6.8 µM; 3,400 compounds, 61% hits; AID 743032;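 active = mean activation across triplicate tests above the threshold derived from the earlier primary screen, cut at about 5.5% in these data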;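 also: 0% = DMSO only wells and 100% = 3 µM Δ7-dafachronic acid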
hgDAF12 conf: confirmation of H. glycines DAF-12 agonists; shares compounds with hgDAF12 agonist; 3,300 compounds, 80% hits; activation, % at 6.8 µM; AID 743050; HEK293 GAL4-hgDAF12 luciferase reporter, agonist mode; percent of butyrate response;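 active = mean activation over triplicate wells above the hit cutoff derived from the earlier primary screen, cut at about 11% in these data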;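 also: 0% = DMSO low control and 100% = 2 mM sodium butyrate high control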
LXR ag 2: activates human LXR-beta, counter-screen for DAF-12 agonists. 3,300 tested, under 10 active. HEK293 Gal4-LXR luciferase reporter, 24 h. activation, % at 6.8 µM. AID 743051. shares compounds with hgDAF12 agonist;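 active = mean activation of the triplicate above a set limit carried over from the primary screen, none filed active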
Starred values were filed as active, the others as inactive; · = no result given. Compounds with a hit are over-represented: about 4.8% of the library has one in this group of screens.

SMILES | Rev-erbA mod | hcDAF12 agonist | hgDAF12 agonist | DAX1 inh-1 | ssDAF12 agonist | DAX1 inh-2 | LXRb hcDAF ctr | hcDAF12 ag | hgDAF12 conf | LXR ag 2
COc1cccc(N2CCc3c(C)nc4ccc(Cl)cc4c32)c1 | 9 | -1 | -2 | -1 | -2 | 0 | · | · | · | ·
COc1ccc(-c2nnc(N)s2)cc1 | -1 | 1 | 7 | 1 | -1 | 0 | · | · | · | ·
CC1(c2ccc(NC(=O)c3ccccc3F)cc2)CC1(Cl)Cl (stereo not given) | -1 | 9.6* | 17* | 4.3* | 1 | 3 | 1 | 6.3* | 16* | 1
O=C(Nc1ccc2c(c1)CCC2)c1cc2ccccc2o1 | 1 | 7.9* | 17* | 2 | 1.6* | 3 | 1 | 5 | 22* | 1
CC(=O)N(CC(=O)O)c1ccccc1 | 2 | 1 | 1 | 1 | -1 | 0 | · | · | · | ·
c1ccc2nc(N3CCCC3)c(N3CCCCC3)nc2c1 | 4 | 0 | 0 | 1 | -1 | 1 | · | · | · | ·
Clc1ccc2nc(-c3ccccc3)cn2c1 | 2 | 11* | 18* | -1 | 1.9* | 2 | 2 | 9.7* | 18* | 1
Cc1cccc(NC(=O)CSc2nnc(-c3n[nH]c4ccccc34)o2)c1 | -1 | -1 | 2 | -1 | -1 | 0 | · | · | · | ·
CCCC(C)C(=O)NC1CCCCN(Cc2ccc(C)cc2)C1=O (stereo not given) | 1 | -3 | 0 | · | 0 | -2 | · | · | · | ·
CCc1ccc(NC(=O)c2cc(C(C)C)on2)cc1 | -4 | 7.1* | 15* | 0 | 0 | 3 | 1 | 6.0* | 19* | 1
C[C@@H]1OC(C2CCCCC2)N(C)[C@H]2C[C@H]3c4[nH]c5c(-c6ccccc6)cccc5c4CCN3C(=O)[C@@H]12 (stereo not given in full) | -1 | -3 | -1 | · | 0 | 1 | · | · | · | ·
Cc1nc(NC(=S)NC(=O)c2ccccc2)sc1C | 5 | 8.0* | 14* | 5.3* | 0 | 1 | 1 | 15* | 14* | 1
C[n+]1cc(C(O)(c2ccccc2)c2ccccc2)n2ccccc21 | -3 | -1 | 0 | · | -1 | · | · | · | · | ·
NNC(=O)c1cccc(COc2ccccc2Br)c1 | 0 | 7.2* | 16* | -3 | 1.2* | 3 | 1 | 6.5* | 15* | 1
Cc1nc(SCC(N)=O)[nH]c(=O)c1C | 0 | -1 | 1 | · | -1 | · | · | · | · | ·
CC12CCC(C(N)=O)(c3nc4ccccc4nc31)C2(C)C (stereo not given) | 3 | 2 | 1 | 0 | -1 | 0 | · | · | · | ·
Fc1ccccc1N1CCN(c2cnc3ccccc3n2)CC1 | -7 | 6.6* | 19* | -1 | 1 | 3 | 1 | 5 | 17* | 1
O=[N+]([O-])c1ccc(CN2[C@H](COCc3ccccc3)C=CS2(=O)=O)cc1 | -2 | -2 | 1 | · | -1 | -1 | · | · | · | ·
Cc1c(-c2nc(N)nc(Nc3ccccc3F)n2)oc2ccccc12 | 5 | 7.5* | 14* | 4 | 0.9* | 3.7* | 2 | 7.3* | 18* | 1
COC(=O)[C@]12C[C@H](CC(=O)NCc3cccc4ccccc34)C(=O)N(Cc3ccc4c(c3)OCO4)C1=C[C@H](C(C)C)O[C@@H]2C1CC1 | -5 | -1 | -2 | · | -2 | 0 | · | · | · | ·
Cc1cc(N)n(-c2ccc(C)c(C)c2)n1 | 1 | 7.1* | 8 | 1 | 0 | 1 | 0 | 5 | · | ·
Nc1ccccc1SCc1cn2ccccc2n1 | 1 | 7.4* | 14* | 1 | 1.4* | 4.2* | 1 | 5 | 14* | 0
O=C(N/N=C/c1cccs1)c1n[nH]c2c1CCC2 | 8 | 7.1* | 14* | 2 | 1.8* | 1 | 1 | 3 | 14* | 1
O=C(Nc1ccc2c(c1)OCCO2)c1ccccc1 | · | · | · | 0 | · | · | · | · | · | ·
COC(=O)[C@@H](Cc1c[nH]c2ccccc12)NC(=O)c1ccc2c(c1)OCO2 | 3 | 13* | 16* | 4 | 3.2* | 1 | 1 | 7.9* | 18* | 1
SMILES | Rev-erbA mod | hcDAF12 agonist | hgDAF12 agonist | DAX1 inh-1 | ssDAF12 agonist | DAX1 inh-2 | LXRb hcDAF ctr | hcDAF12 ag | hgDAF12 conf | LXR ag 2
Cc1ccc(-c2nc(-c3ccncc3)no2)c(Cl)c1 | -2 | 7.6* | 16* | 0 | 1.5* | 3 | 1 | 8.5* | 16* | 1
O=C(Nc1ccc2c(c1)OCCO2)c1ccc(Cl)cc1Cl | 5 | 8.0* | 13* | -2 | 1 | 2 | 2 | 8.0* | 19* | 1
COc1ccc2ccccc2c1C=NNC(=O)c1cc(-c2ccc(C)c(C)c2)n[nH]1 | -16 | -2 | 6 | · | -1 | -3 | · | · | · | ·
O=C(O)COc1nn(Cc2ccccc2)c2ccccc12 | -1 | · | · | · | · | · | · | · | · | ·
Clc1ccc2nc3c4ccccc4cnn3c2c1 | 0 | 18* | 19* | 3 | 1.1* | 3 | 2 | 17* | 22* | 1
O=C(O)c1ccc(-c2noc(-c3cccc(F)c3)n2)cc1 | -1 | 0 | 6 | 2 | -1 | 2 | · | · | · | ·
COC(=O)c1ccc2c(C(C)c3ccccc3O)c[nH]c2c1 (stereo not given) | -2 | -1 | 3 | · | 0 | 1 | · | · | · | ·
O=C(Nc1ccc(Br)cc1)c1ccco1 | 1 | 5 | 10 | 1 | -1 | 1 | · | · | · | ·
Cc1ccc(N/C=C(/C#N)c2ccsc2)cc1C | 4 | 7.2* | 15* | 3 | 1.5* | 2 | 1 | 8.1* | 22* | 1
Cc1cc(NC(=O)c2cc(-c3ccc(Br)cc3)on2)no1 | -7 | 3 | -2 | 1 | -1 | 0 | · | · | · | ·
Cc1ccc2nc(NC(=O)c3ccccc3F)sc2c1 | 7 | 13* | 19* | -1 | 1.6* | 2 | 2 | 15* | 20* | 1
COc1ccc(-c2cc3cccc(OC)c3oc2=O)cc1 | -1 | 7.3* | 16* | -1 | 0 | 3 | 2 | 7.8* | 24* | 1
